Screens as filed in PubChem BioAssay.
Only a sample is shown.
aSyn 5UTR act = Activators via SNCA 5'UTR binding, MLPCN; AID 1814, 2009; 300,000 compounds, 7.1% hits; activity score, % (tested at 7.5 µM), hits read low; alpha-synuclein 5'UTR reporter, activators screen; in the data active = activity score below about -60%
* = called active by the depositor.

SMILES	aSyn 5UTR act
CCC(=O)Nc1ccc(C(=O)Nc2cccc(C)n2)cc1	-168.9*
Cc1ccc(NC(=O)CSc2ncc(-c3ccccc3)n2C(=O)c2ccccc2)cc1	-64.3*
C=CCc1ccc(OCC(O)COCC)c(OC)c1 (configuration not stated)	-76.3*
COc1ccc(C(=O)NC(=O)Nc2cc(C)ccn2)cc1	72.0
COc1ccc(C2C(C#N)=C(N)N(c3ccccc3)C3=C2C(=O)CCC3)cc1Cn1cc([N+](=O)[O-])cn1 (configuration not stated)	57.9
COC(=O)c1ccccc1NC(=O)c1ccc(-c2ccccc2F)o1	-129.5*
Cc1ccc(/C=N/Nc2ncnc3nc[nH]c23)cc1	-63.3*
CC(=Nc1cccc(O)c1)c1sc2ccccc2c1O	-235.5*
COc1cccc(CSc2nc3ccccc3cc2C=O)c1	71.0
c1ccc(Cc2nc(-c3ccccn3)no2)cc1	-98.2*
O=C(N/N=C/c1cccnc1)c1cccs1	-81.5*
O=C(Nc1ccccn1)c1ccc(Br)c(S(=O)(=O)N2CCCC2)c1	-65.3*
Cc1cc(OCC(=O)NC2CCCCC2)ccc1Cl	-62.5*
O=C1c2ccccc2C(=O)C1c1ccc2ccccc2n1	94.4
O=C(CN1CCN(Cc2ccccc2)CC1)N/N=C/C=C/c1ccco1	-94.6*
O=C(N/N=C/c1c[nH]c2ccccc12)C1COc2ccccc2O1 (configuration not stated)	75.6
c1ccc(CSc2nnc(NC3=NCCCCC3)s2)cc1	-88.8*
Cc1ccc(C)c(NC(=O)COC(=O)c2cccc3c2C(=O)c2ccccc2C3=O)c1	54.9
Nc1cc(N)nc(SCCOc2ccccc2)n1	-69.4*
CC(C)Oc1ccccc1/C=N/Nc1ccccc1[N+](=O)[O-]	-209.4*
O=C(CSc1nnc(-c2ccccn2)o1)Nc1cccc(Cl)c1	-194.0*
c1ccc2c(c1)NC1(CCCCCC1)n1c-2nc2ccccc21	-142.2*
O=C(Cc1ccccc1[N+](=O)[O-])Nc1ccc2c(c1)OCCO2	-100.4*
COc1ccc(C(=O)NC(=O)COC(=O)c2ccc3ncsc3c2)cc1	-82.1*
CC1(C)N=C(N)N=C(N)N1c1ccc(OCCCOc2ccccc2)c(Cl)c1	78.3
SMILES	aSyn 5UTR act
COc1ccnc(CSC(N)=Nc2ccc(F)cc2)c1	-111.4*
O=C(COc1ncnc2cc(Cl)ccc12)c1ccccc1	-61.9*
COC(=O)Cc1c(C)c2ccc(OC(C)C)cc2oc1=O	-156.4*
COc1ccc2cc3cc(C(=O)NC4CC4)sc3nc2c1	56.7
c1ccc(-c2nc3c(ccc4ccccc43)[nH]2)nc1	-157.0*
CC(C)COc1ccc(C(=O)Nc2ccccc2[N+](=O)[O-])cc1	-212.3*
COc1ccc(NC(=O)c2ccc(C)o2)c([N+](=O)[O-])c1	-102.1*
NS(=O)(=O)c1ccc(C(=O)Nc2ccc(-c3nc4cccnc4s3)cc2)cc1	-120.8*
Cc1ccsc1/C=N/N1CCN(c2ccccn2)CC1	-93.9*
ONC(=Nc1ccc(Cl)cc1)c1ccc(Cl)cc1	-99.8*
Cc1csc(SCC(=O)Nc2nc(-c3ccccc3)cs2)n1	-80.3*
Nc1nc(N2CCN(c3ccccn3)CC2)nc2ccccc12	-118.1*
O=c1c(-c2ccc3c(c2)OCCO3)coc2c(CN3CCOCC3)c(O)ccc12	-93.7*
CN(C)c1ccc(NC(=O)CCn2c(=S)oc3ccccc32)cc1	-99.6*
O=C(Nc1nc2ccccc2s1)c1ccc(Cl)s1	-170.3*
COc1ccc2nc(N3CCCC3)c(C#N)cc2c1	-105.2*
O=c1oc2ccccc2cc1-c1nc(-c2cccs2)cs1	-132.7*
CCOC(=O)c1ccc(NC(=O)c2ccccc2C)cc1	-156.4*
O=C(/C=C/c1ccco1)NC(=S)Nc1ccc(N2CCCC2)cc1	-70.3*
NC(=O)c1oc2ccccc2c1NC(=O)c1nc2ccccc2s1	-120.7*
N/C(=N\OC(=O)c1cccc(Br)c1)c1ccncc1	-137.9*
Clc1ccccc1/C=C/c1nc(-c2cccnc2)no1	-194.6*
COc1cc(CNc2ccc3[nH]c(=O)[nH]c3c2)ccc1OCc1ccccc1	-86.3*
COc1ccc(/C=N/NC(=O)c2nc(-c3ccccc3)n(-c3ccccc3)n2)c(O)c1	87.1
S=C(N=Nc1ccccc1)NNc1ccccc1	-132.2*
SMILES	aSyn 5UTR act
C=CCN(C(=O)c1oc2c(Cl)cc(C)cc2c1C)C1CCS(=O)(=O)C1 (configuration not stated)	-70.8*
O=C1/C(=C/c2ccncc2)CCC/C1=C\c1ccncc1	-100.9*
COc1ccc(-n2ncc3c(NCCCn4ccnc4)ncnc32)cc1	-122.1*
COC(=O)c1ccc(C2N=C(c3cccs3)CC(c3ccccc3O)N2)cc1 (configuration not stated)	-97.7*
CC(=O)Nc1ccc(NC(=O)CN(c2cccc([N+](=O)[O-])c2)S(C)(=O)=O)cc1	68.6
COc1ccc2oc(=O)c(C(=O)N3CCN(c4ccccc4C)CC3)cc2c1	-157.3*
CC(C)=C1C2C=CC1C(C(=O)Nc1cccc(C)c1)C2C(=O)O (configuration not stated)	-62.0*
Cc1cccc(COc2ccc(/C=N/NC(=O)c3nnn(-c4nonc4N)c3CN3CCCCC3)cc2)c1	-100.8*
Cc1ccc(O)c(NC(=O)c2ccc3c(c2)C(=O)N(CC(C)C)C3=O)c1	-112.5*
CC(C)c1ccc(NC(=O)c2ccc3snnc3c2)cc1	-117.5*
CC(C)(C)C1C/C(=C/c2ccccn2)C(=O)/C(=C/c2ccccn2)C1 (configuration not stated)	103.3
CCOC(=O)c1c(C)[nH]c(C(=O)COC(=O)C2CC2C)c1C (configuration not stated)	-142.9*
COc1ccc(C2Nc3ccccc3C(=O)N2c2ccc(C)cc2)cc1COc1ccccn1 (configuration not stated)	-97.4*
O=c1cccccc1NN=C1CCCCCC1	-140.0*
Cc1ccccc1NC(=O)c1cnn(-c2ccccc2)c1C	-164.3*
Clc1ccccc1CSc1cc2c(nn1)-c1ccccc1CC2	-132.1*
COc1ccccc1Nc1ccc(Nc2ccccc2OC)nn1	-171.1*
CCCCCC(=O)Nc1ccc2ccccc2c1	-174.7*
OCCOCCNc1ncnc2c1cnn2-c1ccccc1	-137.5*
C(=C\c1cccc2ccccc12)/c1nnc(-c2cccs2)o1	-69.0*
Cc1n[nH]c(=S)n1/N=C/c1ccc(OCc2ccc(Cl)cc2)cc1	-98.6*
O=C(CCl)Nc1ccc(N=Nc2ccccc2)cc1	-63.1*
C/C(=N\NC(=O)c1ccc2c(c1)OCCO2)c1ccccc1	72.9
CN(C)c1ccc(/C=C2\CCCc3c2nc2ccccc2c3C(=O)O)cc1	-120.6*
CC(C)(C)NC(=O)Nc1ccc2nccnc2c1	-96.4*
SMILES	aSyn 5UTR act
Cc1cc(C(=O)COc2ccccc2[N+](=O)[O-])c(C)n1C1CC1	-130.9*
Cc1ccc2nc(-c3sc4nc(C)cc(C)c4c3N)[nH]c2c1	-63.2*
NC(=O)c1cnn(-c2cc(Oc3ccccc3)ncn2)c1N	-66.3*
S=c1[nH]nc(-c2ccn[nH]2)n1-c1ccccc1Cl	-85.9*
Fc1cccc(NC(=S)NCCc2ccccc2)c1	-71.1*
COc1ccc(-c2cn3c(C)c(C(=O)NC(C)(C)C)sc3n2)cc1	-229.2*
Cn1c(SCc2ccccc2)nnc1-c1ccc(O)cc1	-76.2*
COc1ccccc1C(=O)N/N=C/c1ccc2c(c1)OCO2	-173.4*
COC(=O)C1=C(O)/C(=C\c2cc(C)n(-c3ccccc3C)c2C)N=C1C	-81.7*
CCC1(C)Cc2c(sc(NC(=S)NC(=O)c3ccccc3)c2C#N)CO1 (configuration not stated)	-145.5*
Cc1ccc(NC(=O)c2ccc3snnc3c2)cc1	-226.5*
CC(=O)Nc1ccc(O)c(-c2nc3ccccc3s2)c1	-326.2*
CCn1c(SCc2nc3ccccc3[nH]2)nnc1-c1cnccn1	-89.7*
COc1ccc(C(=O)Cc2nnc(C)s2)cc1	-98.6*
COc1cc(C(=O)N/N=C(\c2ccccc2)c2ccccn2)cc(OC)c1OC	81.3
